From PubChem BioAssay AID493162 (ICCB-Longwood Screening Facility, Harvard Medical School, 2011) come the findings set out here.

The campaign covered roughly 46,000 compounds. About 430 (0.93%) were called active. The sample holds actives, similar compounds and a random draw of the others, so the mix is not that of the screen. Unmarked numbers belong to inactive results. No stated cut-off is given here; in the data, active means normalized absorbance mostly below about 85% (no sharp cut-off); inactive means mostly above about 86%.

The subject of this experiment is Vaccinia virus DNA polymerase (E9) processive complex. The experiment is described as follows: vaccinia E9 polymerase processive synthesis inhibitors, primary screen, biochemical, absorbance (AID 493162). Particulars: in vitro processive DNA synthesis, absorbance read-out; stronger effect = lower value; concentration not given here.
Consider `O=C(NCCCN1CCOCC1)c1cc2c(s1)CCC2`, for which the normalized absorbance was 82.2%.

For the compound `CC(=O)Nc1sc(C)nc1-c1ccccc1`, the normalized absorbance was 99.1%.

On to `CC(=Nc1ccc(N(C)C)cc1)C1=C(O)c2ccccc2C1=O`, for which the normalized absorbance is 103%.

Regarding `CCNCC1Cc2ccccc2O1` (stereo not given), the normalized absorbance is 110%.

As for `C=CCSc1nc2ccccc2[nH]1`, the normalized absorbance was 89.7% (active).

Consider `O=C(CSc1nc2ccc(N=Cc3cc(Br)ccc3O)cc2s1)Nc1ccccc1`, for which the normalized absorbance was 100%.

Regarding `CC(C)NC(=O)Oc1noc2ccc(Cl)cc12`, the normalized absorbance was 99.1%.

Regarding `O=C(O)c1ccc(N=Cc2ccc(OC(=O)c3sc4ccccc4c3Cl)cc2)cc1`, the normalized absorbance is 100%.

Consider `CC(C)CNS(=O)(=O)C1CCS(=O)(=O)C1` (stereo not given), for which the normalized absorbance was 102%.

Take `Cc1c(C(=O)NCCCN2CCCCCC2)oc2ccc3nc(N(C)C)sc3c12`: the normalized absorbance is 64.3% (active).

Regarding `CC(C)N(C(=O)CSc1ncn[nH]1)c1ccccc1`, the normalized absorbance is 95.7%.

Turning to `O=C(O)c1ccccc1-c1ccccc1C(=O)Nc1nccs1`, the normalized absorbance was 70.1%.

As for `CCOc1ccc(OCC)c(NC(=O)CCS(=O)(=O)c2ccc(C)cc2)c1`, the normalized absorbance is 91.4%.

In the case of `Cc1ccc2nc(Nc3ccccc3)cc(C)c2c1`, the normalized absorbance is 100%.

For the compound `CC[N+](C)(CC)CCC[n+]1c(-c2ccccc2)c2cc(N)ccc2c2ccc(N)cc21`, the normalized absorbance was 8.9% (active).

For the compound `N#Cc1c(-c2cccs2)nc(SCC(=O)c2ccc(Br)cc2)[nH]c1=O`, the normalized absorbance was 68.9% (active).

Consider `Cn1nnnc1SCC(=O)Nc1nccs1`, for which the normalized absorbance was 104%.

Consider `Cc1cc(Nc2ccc(Cl)cc2)n2c(nc3ccccc32)c1C#N`, for which the normalized absorbance was 100%.

As to `O=C(COC(=O)c1n[nH]c2ccccc12)NC(c1ccccc1)c1ccccc1`, the normalized absorbance was 98.6%.

`COc1ccc(C2C=C(c3ccccc3)NC(=O)C2C#N)cc1` (stereo not given): the normalized absorbance is 94.4%.

As to `O=C1c2ccccc2-c2nn(CC(=O)N3CCOCC3)c3cccc1c23`, the normalized absorbance is 92.9%.

As for `Cc1cc(S(=O)(=O)N2CCN(Cc3ccccc3)CC2)c(C)cc1Cl`, the normalized absorbance is 71.9%.

Take `CCCCn1c(CCCNC(=O)CC)nc2ccccc21`: the normalized absorbance is 98.7%.

As to `Cc1ccc(NC(=O)/C=C/c2ccc(Br)o2)cc1`, the normalized absorbance is 100%.

Consider `O=C(OCC(=O)N1CCCC1)c1ccc(Oc2ccccc2)cc1`, for which the normalized absorbance is 94.5%.

As to `O=C(O)CSc1ccc2ccccc2c1Br`, the normalized absorbance is 85.4% (active).

As for `Cc1ccc(-c2nc(C)sc2CC(=O)O)cc1`, the normalized absorbance was 98.3%.

On to `COc1ccc(C2C(C#N)=C(N)OC(C)=C2C(=O)OCc2ccccc2)cc1` (stereo not given), for which the normalized absorbance is 102%.

As for `CC12CCC3C(CC=C4CC(OC5CCCCO5)CCC43C)C1CCC2=O` (stereo not given), the normalized absorbance was 100%.

For `Clc1ccc(-c2ncc3ccccn23)c(Cl)c1`, the normalized absorbance is 101%.

Take `CN(C)CCN=c1cc(-c2ccccc2)oc2ccc(Cl)cc12`: the normalized absorbance was 25.3% (active).

As for `O=C(Nc1nc(-c2ccccc2)cs1)c1cccc(S(=O)(=O)N2CCCC2)c1`, the normalized absorbance was 111%.

On to `CS(=O)(=O)c1nc2ccccc2[nH]1`, for which the normalized absorbance is 103%.

In the case of `COc1ccccc1NC(=O)c1cccc(N2C(=O)C3CC=CCC3C2=O)c1` (stereo not given), the normalized absorbance is 89.3%.

Regarding `c1ccc2c(c1)[I+]c1ccccc1-2`, the normalized absorbance was 15.1% (active).

On to `O=C(N=C1SC2CS(=O)(=O)CC2N1c1ccccc1)c1ccccc1` (stereo not given), for which the normalized absorbance was 112%.

Consider `COC(=O)c1c(NC(NC(C)=O)(C(F)(F)F)C(F)(F)F)sc2c1CCN(C)C2`, for which the normalized absorbance is 99.8%.

As to `O=C(c1ccc(Cl)cc1Cl)n1c(=O)oc2cc(S(=O)(=O)N3CCCCC3)ccc21`, the normalized absorbance was 101%.

Turning to `CC(NC(=O)Nc1ccc2c(c1)N(C)C(=O)c1ccccc1S2)c1ccccc1` (stereo not given), the normalized absorbance was 110%.

Turning to `COc1cccc(C2=Nc3ccccc3C2=O)c1`, the normalized absorbance is 99.2%.

On to `ClCc1csc(-c2ccccc2)n1`, for which the normalized absorbance was 96.4%.

Regarding `c1csc(Nc2nc3cc4c(cc3s2)OCO4)n1`, the normalized absorbance is 96.8%.

In the case of `CCS(=O)c1nc2c(Br)cccc2[nH]1` (stereo not given), the normalized absorbance is 94.1%.

For the compound `CC(=O)N1CCc2c(sc(NC(=O)C(C)C)c2C(N)=O)C1`, the normalized absorbance is 119%.

Turning to `Cc1ccc2cc(CCNC(=O)CCC3CCCC3)c(=O)[nH]c2c1`, the normalized absorbance is 101%.

With `CN(C(=O)COC(=O)c1cnc(Cl)c(Cl)c1)c1ccccc1`, the normalized absorbance is 101%.

Take `O=C1C2CC3CC1CC(C(=O)O)(C3)C2`: the normalized absorbance is 61.8% (active).

Take `Cc1cccc(-n2nc3c(c2NC(=O)/C=C\c2ccco2)CSC3)c1C`: the normalized absorbance is 85.2%.

On to `O=C(NCCCN1CCCC1)c1cc(-c2ccncc2)nc2ccccc12`, for which the normalized absorbance is 86.5%.

For `COc1ccc(-c2nc(NCC3CCCO3)c3ccccc3n2)cc1` (stereo not given), the normalized absorbance is 66.4% (active).

As to `CCN(CC)c1ccc(C=Nc2cc(C)cc(C)c2)cc1`, the normalized absorbance is 100%.

Consider `COCCn1cc(C(=O)NC2CCCCCC2)c2c3ccccc3n(C)c2c1=O`, for which the normalized absorbance is 102%.

As for `NNc1cccc(Cl)n1`, the normalized absorbance was 78.5% (active).

For the compound `O=P(O)(CN1CCCCCC1)C1Cc2ccccc2C1`, the normalized absorbance is 84.6%.

As for `Cc1cc(C)cc(Oc2coc3c(CN4CCCCCC4)c(O)ccc3c2=O)c1`, the normalized absorbance is 100%.

In the case of `Cc1ccc2cccc(SCc3ccc(Br)cc3)c2n1`, the normalized absorbance was 99.8%.

As to `Cc1nc(N2CC(C)OC(C)C2)c2c3c(sc2n1)CCC3` (stereo not given), the normalized absorbance is 100%.

On to `Nc1ccc(-c2nc3ccccc3[nH]2)c(N)c1`, for which the normalized absorbance is 99.3%.

`CC(C)(C)c1cc(C(F)(F)F)n2ncnc2n1`: the normalized absorbance is 99.9%.

In the case of `Nc1[nH]c(=S)sc1C(=O)Nc1nccs1`, the normalized absorbance was 58.3% (active).

For `COc1ccc(Cl)cc1-n1c(SCc2cccc(Cl)c2)nnc1-c1cc2occc2n1C`, the normalized absorbance is 108%.

As for `N#Cc1ccccc1NC(=O)CSc1ccccc1`, the normalized absorbance was 105%.

For `CCN1C(=O)/C(=C/C=C/c2ccco2)C(=O)NC1=S`, the normalized absorbance is 64.7% (active).

As to `C[N+](C)(C)CCOC(=O)c1ccccc1`, the normalized absorbance was 99.6%.

Regarding `CC1CCc2sc(NC(=O)Cc3ccccc3)c(C(N)=O)c2C1` (stereo not given), the normalized absorbance was 89.9%.

Take `O=C(O)CCc1cccnc1`: the normalized absorbance is 102%.

`CCN(CC)c1ccc(N=C2C(=C(C#N)C#N)c3ccccc3C2=C(C#N)C#N)cc1`: the normalized absorbance is 99.9%.

On to `COc1ccc(-n2nc(C(=O)NCC3CCCO3)c3c4ccccc4n(C)c3c2=O)cc1` (stereo not given), for which the normalized absorbance was 103%.

In the case of `CCOC(=O)c1c(NC(=O)C(C)Sc2ncccn2)sc2c1CCC2` (stereo not given), the normalized absorbance is 91.9%.

As for `CCOC(=O)c1c(C)oc2ccc(OC(=O)c3ccco3)cc12`, the normalized absorbance was 99.5%.

In the case of `S=c1cc(-c2ccccc2)oc(-c2ccccc2)c1`, the normalized absorbance is 99.9%.

As to `Cc1ccc(N2NC(=O)/C(=C/C=C/c3ccco3)C2=O)cc1C`, the normalized absorbance was 99.9%.

With `O=C(COC(=O)c1ccc2ccccc2n1)Nc1ccc(Cl)c(C(F)(F)F)c1`, the normalized absorbance is 100%.

Take `COc1cccc2c1C(=O)C1C(O)=C3C(=C(O)C1C2=O)C[C@@](O)(C(=O)CO)C[C@@H]3OC1CC(N)C(O)C(C)O1` (stereo not given in full): the normalized absorbance is 7.8% (active).

Turning to `Oc1ccccc1-c1nnc2n1CCC2`, the normalized absorbance is 102%.

With `CN1CCN(c2nc(NCC3CCCO3)c3ccccc3n2)CC1` (stereo not given), the normalized absorbance was 98.7%.

On to `COc1ccc(/C=N/n2c(C)cc(C)cc2=O)cc1`, for which the normalized absorbance is 100%.

For the compound `COc1ccc(NS(=O)(=O)c2ccc(Oc3c(C#N)cccc3C#N)cc2)cc1`, the normalized absorbance was 104%.

Consider `CCOc1ccc(C(=O)Nc2nc3c(OC)cccc3s2)cc1`, for which the normalized absorbance is 106%.

With `O=C(Nc1nc(-c2ccc(Cl)s2)cs1)C1=COCCO1`, the normalized absorbance was 98.9%.

Regarding `CC(=O)N1CC(C)Oc2cc(S(=O)(=O)N(C)Cc3ccccc3)ccc21` (stereo not given), the normalized absorbance is 103%.

As to `Fc1ccccc1Cn1cnc2ccccc21`, the normalized absorbance is 100%.

Regarding `O=C(CCc1nc(-c2ccccc2)no1)N1CCCCC1`, the normalized absorbance was 94.1%.

`CC(C)(C)S(=O)(=O)c1cccs1`: the normalized absorbance is 90.5%.

In the case of `C=CCN1C(=O)/C(=C/c2ccc3c(c2)n(C)c(=O)n3C)C(=O)NC1=S`, the normalized absorbance was 100%.

For `Cc1cc(-c2cn(/N=C/c3ccc(Cl)cc3Cl)c(N)n2)c(C)s1`, the normalized absorbance was 97.6%.

Consider `Cc1ccc(C)n1-c1nn(S(C)(=O)=O)c2cccc(F)c12`, for which the normalized absorbance was 92.7%.

Turning to `C=CCn1c(-c2ccccc2)csc1=Nc1ccc(O)cc1`, the normalized absorbance was 100%.

As for `CC(=O)n1c2ccccc2c2nc(C)sc21`, the normalized absorbance was 45.9% (active).

With `COc1cccc2c(=O)n(CC(=O)NCc3ccccc3)ccc12`, the normalized absorbance is 90%.

As for `Cc1cc(C)n(-c2nc(-c3cccnc3)nc3ccccc23)n1`, the normalized absorbance was 85.7%.

Consider `O=C(O)CCNC(=O)c1ccc2c(c1)OCCO2`, for which the normalized absorbance was 102%.

Regarding `Cc1ccccc1Nc1nn2c(=O)c3ccc(C(=O)NCc4ccccc4Cl)cc3nc2s1`, the normalized absorbance was 96.3%.

For the compound `C/C(CCc1ccc2c(c1)OCO2)=N\N1C(=N)SC(C(=O)Nc2ccc(C(=O)O)cc2)CC1=O` (stereo not given), the normalized absorbance was 100%.

As for `CCOc1ncccc1C(=O)Nc1cccc(C(F)(F)F)c1`, the normalized absorbance is 102%.

For `Clc1ccc2oc(-c3ccccc3)c/c(=N\c3nccs3)c2c1`, the normalized absorbance was 99.8%.

Consider `Cc1nc2ccc(S(=O)(=O)NC(CC(C)C)C(=O)NC3CCCCCC3)cc2s1` (stereo not given), for which the normalized absorbance was 103%.

On to `CCOC(=O)CSc1nc2ccccc2n1C(=O)Oc1ccccc1`, for which the normalized absorbance is 95.5%.

Turning to `COc1ccc(-c2nnn(-c3cccc(C(F)(F)F)c3)c2N)cc1OC`, the normalized absorbance is 112%.

As for `FC(F)(F)c1cccc(Oc2cnc3ccccc3n2)c1`, the normalized absorbance is 95.2%.

Turning to `NC(=O)C(Cc1ccccc1)NC(=O)C12CC3CC(CC(C3)C1)C2` (stereo not given), the normalized absorbance was 72.6%.

Take `Cc1c(CNCCC2=CCCCC2)c(C(=O)O)c(C)n1Cc1cccc(Cl)c1`: the normalized absorbance was 92%.

In the case of `Cc1nc2ccccc2nc1SCC(=O)O`, the normalized absorbance is 103%.

For `O=C(NCCc1ccccc1)C(C(=O)c1ccccc1)n1ccccc1=O` (stereo not given), the normalized absorbance was 104%.

Turning to `CCc1ccccc1Nc1cc(C(=O)NCC2COc3ccccc3O2)c2ccccc2n1` (stereo not given), the normalized absorbance is 99.1%.
